The supplement of paper PMC6555819

Tested on: PXR:RXRa (NR concentration 270 nM, RXRa partner concentration 90 nM)
Assay: PBM binding z-score (relative to random genomic background probes); higher = stronger binding; sequences stand for … in GC…GCGATTGACAGCGTAGAATGAAGG
Outline: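 Each nuclear receptor dimer, without ligand, was incubated for 1 h on custom Agilent 4×180K protein-binding microarrays. Binding was detected with antibodies against each partner (one per run), and scanned fluorescence was regression-normalized. The binding z-scores are referenced to random human genomic background probes.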

**Q.** Which PBM binding z-score does the source give for CCTTACGGGACACTGACAGGTTATAGCATTTGGA here?
**A.** -0.2

**Q.** For AGAACGAGGGCAATGAGTTGAGAGCACGGGTGGC, which PBM binding z-score is on record?
**A.** 1.04

**Q.** CCTGCTAGGTCAATGGTCGGCTAAAGCAGCTCGC was tested. Which PBM binding z-score did it give?
**A.** 0.918

**Q.** With CCGACTGGGGCTAAGGTTACCATACTCAGTACGA as the sequence, how does the PBM binding z-score read?
**A.** 0.473

**Q.** Which PBM binding z-score does the source give for CTTCCAAGGTCAATGCTAGGTCAGTGAAAGCATT here?
**A.** 4.64

**Q.** With CATACTGGGCCAAAGGTCATTGATTCCAATGCTC as the sequence, how does the PBM binding z-score read?
**A.** 5.52

**Q.** AGAACGAGGGCACGCTGAGTTGCTAGCAGAGTAG was tested. Which PBM binding z-score did it give?
**A.** 0.539

**Q.** CCTCGGAGGACCACAGGAGGTCAGAGCTGCCAGA was tested. Which PBM binding z-score did it give?
**A.** 2.22

**Q.** With AGTCAAAGTTCAGGACGAGGTTACGTAAAGCACG as the sequence, how does the PBM binding z-score read?
**A.** 4.73

**Q.** With TCTAGTTGGTCACGGACGTCACACACGACGGGTA as the sequence, how does the PBM binding z-score read?
**A.** 0.245

**Q.** TAGCCTAGGTCATTGCGCCAGTATAGTACGCATC was tested. Which PBM binding z-score did it give?
**A.** 1.89

**Q.** With TCTTTTAGATCAAGCAGGTTAAGAAAGCCTGAGT as the sequence, how does the PBM binding z-score read?
**A.** 0.774

**Q.** Which PBM binding z-score does the source give for CATACAGGGTCAGCTAGGCCACAGTAGGGACGGC here?
**A.** 2.51

**Q.** With GCTAGTTGGTCAGTAAAAGGTCACACGCCGGTCG as the sequence, how does the PBM binding z-score read?
**A.** 5.06

**Q.** For ACAGACAAGTGAGTGAAGGTAACTCAGCTGGACG, which PBM binding z-score is on record?
**A.** -0.521

**Q.** With CCTACTGGGCCATTCAGAGGTCTTTGATCATATG as the sequence, how does the PBM binding z-score read?
**A.** -0.375

**Q.** For CCGACTGGGGTAGAAAGGTTACCATACCATCCGG, which PBM binding z-score is on record?
**A.** 1.32

**Q.** How did the PBM binding z-score turn out when CCGACTGGGGCATAAGGTTAGCATAAGCCAGCCC was run?
**A.** -0.447

**Q.** For CGTCAAAGTTCCACTAAGGTAACGTAAAGCACGC, which PBM binding z-score is on record?
**A.** 0.17

**Q.** For CCGACTGGGGCAGATAGGTTACCATACCATCCGG, which PBM binding z-score is on record?
**A.** -0.407

**Q.** For CATACAGGGTCAGCTAGGCGAGAGTAGGGACGGC, which PBM binding z-score is on record?
**A.** 1.83

**Q.** With GGAACGAGGGCAAGTTGATCGCAGAGTTTGATGG as the sequence, how does the PBM binding z-score read?
**A.** 0.576

**Q.** For ACAGACAGGTGATGAAGCTAACTCAGGCTATCAT, which PBM binding z-score is on record?
**A.** -0.231

**Q.** How did the PBM binding z-score turn out when GCATATAGGTAATACAAGGTAAAAGTCCGATTGT was run?
**A.** 0.0106

**Q.** How did the PBM binding z-score turn out when TCTGGGAGGACACGAAAGGTCAGAGCTCGACATC was run?
**A.** 4.23

**Q.** Which PBM binding z-score does the source give for CCGACTGGGGCAAAGTTACCATAACGCACAGCCA here?
**A.** -0.542

**Q.** Which PBM binding z-score does the source give for AGAATGAGGTTAAGATGAGGGAAACAGAATACAT here?
**A.** 1.35

**Q.** How did the PBM binding z-score turn out when ATATGTAGATTATCGGGTCATTCAGTTTGCGCAT was run?
**A.** 3.39

**Q.** Which PBM binding z-score does the source give for TCATATTGGTAAAGGTGAAAGTCGAACGATATGA here?
**A.** 0.712

**Q.** How did the PBM binding z-score turn out when TCTCGGAGCACACGAAGGTCAGAGCTTTCCAGAG was run?
**A.** 1.12

**Q.** With CAAACTAGGTCAAGAGATCAAAGTCCGCTTCCCG as the sequence, how does the PBM binding z-score read?
**A.** 1.51

**Q.** For ATCGAAAGGTCGAGGGTGAGTATACCCACCCGAA, which PBM binding z-score is on record?
**A.** 2.41

**Q.** For CAGCCTAGGTCAGGGCCAGTATTGGAGGAACGTT, which PBM binding z-score is on record?
**A.** 0.0346

**Q.** For ATCGAAAGGTCGAAGGTGAGTGTACCCACCCGAA, which PBM binding z-score is on record?
**A.** 3.07

**Q.** For CGAACTAGGTTAAGGACAGTGAATCTCCGCACGC, which PBM binding z-score is on record?
**A.** -0.145

**Q.** Which PBM binding z-score does the source give for TCATATAGGTAATACAGGTGAAAGCCGGCATCTA here?
**A.** 0.985

**Q.** CCTGCTAGGTCATCGTCAGCTAATCTACAGTATG was tested. Which PBM binding z-score did it give?
**A.** 1.45

**Q.** TCTTGGAGATCAACAGGAGGTTAAGAAAGATCGA was tested. Which PBM binding z-score did it give?
**A.** 1.09

**Q.** GCGACTGGGGCAAAGCAGGTTACCATAAGGTTGG was tested. Which PBM binding z-score did it give?
**A.** 0.415

**Q.** For TAGCCTAGGTCATGGACCAGTATACCACGCGAAC, which PBM binding z-score is on record?
**A.** 1.69
